# Assays:
# Assay in all cases: pooled miR-30 sensor sort-seq; sequence = guide strand
# Details in all cases: shRNA
# ITFG2 = target: ITFG2
# ITGA2 = target: ITGA2
# ITFG1 = target: ITFG1
# ITGAM = target: ITGAM
# JAM3 = target: JAM3
# KCND2 = target: KCND2
# KCNK6 = target: KCNK6
# Also: reference of the scale not given here.
sequence,measurement,setting,value
TAACGTATCGTTATCAACGTCT,sensor-assay potency score (higher = more potent),ITFG2,0.345
ATCGTTATCAACGTCTCCGAGG,sensor-assay potency score (higher = more potent),ITFG2,-1.09
TTGTCGGACATCTAGGACTAGA,sensor-assay potency score (higher = more potent),ITGA2,-0.587
TTGACTGAGCGCTAACACCAGC,sensor-assay potency score (higher = more potent),ITGA2,-1.15
TAGATCTTCTGGTTGAAAGTGA,sensor-assay potency score (higher = more potent),ITFG2,-0.00804
TTTTCATCCACTTGGAAGCGGA,sensor-assay potency score (higher = more potent),ITFG2,-0.742
TTTCGTAGCACTTCGTCGCCCA,sensor-assay potency score (higher = more potent),ITGA2,0.484
TAACTTTAACAAAATAAGCATC,sensor-assay potency score (higher = more potent),ITFG1,-1.35
TAAATCTCCATAGCCATCCAAG,sensor-assay potency score (higher = more potent),ITGA2,-1.12
TTTGATGTTGCCAATTAGGTGA,sensor-assay potency score (higher = more potent),ITFG2,-0.267
TTCTGTTGGAATACTAGCGATT,sensor-assay potency score (higher = more potent),ITGA2,-0.717
TATTGCTGAAATCTTGTAGGAC,sensor-assay potency score (higher = more potent),ITFG1,0.541
TGAACTGTGATTTCTGTCCTGC,sensor-assay potency score (higher = more potent),ITGA2,0.82
TATACATGATATAAGGTCCAGG,sensor-assay potency score (higher = more potent),ITFG1,-0.949
TAGATCACCATTGAAATCCATA,sensor-assay potency score (higher = more potent),ITFG1,-0.916
TTGCATATTGAATTGCTCCGAA,sensor-assay potency score (higher = more potent),ITGA2,0.0822
TATTGATGCTGCATGACCCGAC,sensor-assay potency score (higher = more potent),ITGAM,0.154
TTGAGGGAGCACACTGTGGTGG,sensor-assay potency score (higher = more potent),ITFG2,-0.228
TACTTGTAGTGGTCAATGCTGG,sensor-assay potency score (higher = more potent),ITFG1,-0.574
TAGCACTTCGTCGCCCACCAGA,sensor-assay potency score (higher = more potent),ITGA2,-1.01
TATCGTTATCAACGTCTCCGAG,sensor-assay potency score (higher = more potent),ITFG2,-0.305
TTATCTTACGAGGACAGTCATT,sensor-assay potency score (higher = more potent),ITFG1,-1.41
TAAACAGGTAGACTCTTCCTTC,sensor-assay potency score (higher = more potent),ITGA2,0.446
TTGCTTAGTAGGTCTGAACTTT,sensor-assay potency score (higher = more potent),ITGA2,-0.177
TTGCTGTCCACGTCCACGGAGC,sensor-assay potency score (higher = more potent),ITGAM,-1.3
TTAGAGTCTACATCAAACGTGA,sensor-assay potency score (higher = more potent),ITGAM,0.224
TTATACACAGACACCTTCCCGC,sensor-assay potency score (higher = more potent),ITFG2,0.0194
TTTCTTGAGGGACACCAGCTGC,sensor-assay potency score (higher = more potent),ITFG2,-0.971
TACACAGACACCTTCCCGCTGG,sensor-assay potency score (higher = more potent),ITFG2,-0.00421
TAGGTGAGTGGAGACATTCTTG,sensor-assay potency score (higher = more potent),ITFG2,-0.555
TTTAGGTCTGTCAGCTCCCAGT,sensor-assay potency score (higher = more potent),ITFG1,-0.933
TGAGTGTCTAGCTCTGTCCGAG,sensor-assay potency score (higher = more potent),JAM3,-0.68
TAGAGTAAGAAGAGTAGTGGTC,sensor-assay potency score (higher = more potent),JAM3,0.457
TTAAAGATCCTGAAGACCCGGA,sensor-assay potency score (higher = more potent),KCND2,0.918
TTCTGAGGCACAACTCTTCAGT,sensor-assay potency score (higher = more potent),KCND2,-0.605
TAGACTGTGACCAGCACCTTGT,sensor-assay potency score (higher = more potent),KCNK6,-0.385
